BoNT-A LC inh2 = blocks Botulinum neurotoxin A light chain protease | multiplex microsphere protease substrate cleavage, flow cytometry | inhibition, % at 10 µM | 360,000 tested, 0.17% active | AID 588499
BoNT-F LC inh = blocks Botulinum neurotoxin F light chain protease | Multiplex microsphere protease cleavage assay, flow cytometry | inhibition, % at 10 µM | 360,000 tested, 0.22% active | AID 588497; in the data active = inhibition above about 35%, passing the limit was not always enough; inconclusive = no clear call, values can overlap the other calls
BH1578 lux ind = inducers of Vibrio cholerae quorum light production without autoinducers; 350,000 tested, 0.16% active; activation, % at 18.7 µM; AID 588436; V. cholerae BH1578 lux reporter, luminescence, 6 h; in the data active = activation mostly above about 9.7%, no sharp cut-off; inconclusive = no clear call, values can overlap the other calls; inactive = mostly below about 3.7%
BJeLR lethal = kills HRASV12-expressing BJeLR cells. BJeLR (HRASV12) viability, CellTiter-Glo ATP luminescence, 48 h. inhibition, % (test concentration not listed). 300,000 tested, 0.17% active. AID 1554; in the data active = inhibition above about 50%; inconclusive = no clear call, values can overlap the other calls
Autofluor counter = counter-screen for toxin protease inhibitors: compound fluorescence; compound autofluorescence counterscreen, microsphere flow cytometry; hits give high values; fluorescence intensity (no concentration beside the values); 360,000 tested, 3.1% active; AID 624483; in the data active = fluorescence intensity above about 16000; inconclusive = no clear call, values can overlap the other calls
Anthrax LF inh2 = blocks Bacillus anthracis lethal factor protease. P15917. multiplex microsphere protease cleavage assay, LF. inhibition, % at 10 µM. 360,000 tested, 0.12% active. AID 588501
Target sequence (P15917 whole entry, looked up): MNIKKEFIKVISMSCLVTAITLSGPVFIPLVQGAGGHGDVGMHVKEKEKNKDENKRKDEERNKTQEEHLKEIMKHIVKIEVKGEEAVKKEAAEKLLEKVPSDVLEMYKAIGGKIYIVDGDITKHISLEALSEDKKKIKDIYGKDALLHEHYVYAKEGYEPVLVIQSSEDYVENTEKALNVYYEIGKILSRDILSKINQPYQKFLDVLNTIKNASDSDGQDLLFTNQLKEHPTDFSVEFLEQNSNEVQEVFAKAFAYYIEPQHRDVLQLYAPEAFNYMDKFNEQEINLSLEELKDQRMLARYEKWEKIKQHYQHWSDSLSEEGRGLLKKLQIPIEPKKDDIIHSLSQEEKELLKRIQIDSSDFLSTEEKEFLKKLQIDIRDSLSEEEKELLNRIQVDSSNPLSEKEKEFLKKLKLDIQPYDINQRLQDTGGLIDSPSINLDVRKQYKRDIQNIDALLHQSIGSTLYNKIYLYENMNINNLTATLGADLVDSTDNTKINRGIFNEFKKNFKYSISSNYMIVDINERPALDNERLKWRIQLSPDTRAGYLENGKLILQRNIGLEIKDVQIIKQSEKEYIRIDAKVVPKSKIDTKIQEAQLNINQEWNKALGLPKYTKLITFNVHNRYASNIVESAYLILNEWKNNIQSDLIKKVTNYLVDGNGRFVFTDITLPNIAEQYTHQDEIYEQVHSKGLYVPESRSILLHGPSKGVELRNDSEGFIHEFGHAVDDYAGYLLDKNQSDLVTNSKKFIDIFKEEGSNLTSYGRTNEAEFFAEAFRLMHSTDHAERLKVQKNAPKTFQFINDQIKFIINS
Each line names hits and unclear results; the compound was inactive in the other large screens. Shown are actives, neighbours in structure and some others; about 3.7% of the full set was active somewhere. Cut-off read from the data, not from the text of the source, unless noted: active = inhibition above about 30%; inconclusive = no clear call, values can overlap the other calls; inactive = below that.

CCN(CC)c1ccc(/C=C/[N+](=O)[O-])cc1	BoNT-A LC inh2 66, Anthrax LF inh2 35
C=CCNCCOCCOc1ccc(C)cc1[N+](=O)[O-]	Autofluor counter 21806
CCc1nc2ccc(C(=O)NCCCn3ccnc3)cn2c1N(C)C(=O)c1cccc(OC)c1	none (no result: BJeLR lethal)
O=[N+]([O-])c1cc(Cl)cc(/C=N\Nc2ccccn2)c1O	BH1578 lux ind 25.0
CN(C)c1cc(C(F)(F)F)nc(-c2ccccn2)n1	Autofluor counter 16157
CS(=O)(=O)c1cccc(-c2nnc(NC(=O)c3ccc(S(=O)(=O)N4CCCC4)cc3)o2)c1	Autofluor counter inconclusive
CCOC(CNC(=O)c1ccc2c(c1)nc(C)n2-c1cccc(F)c1)OCC	Autofluor counter 23358
CCc1nc2ccc(C(=O)Nc3cccc(OCC(=O)N(C)C)c3)cn2c1N(C=O)Cc1ccc(OC)cc1	none (no result: BJeLR lethal)
O=C(NC1CCCC1)c1ccc(CSCc2ccccc2F)o1	Autofluor counter 23171
N#Cc1ccc2sn(-c3ccccc3)c(=O)c2c1	BoNT-A LC inh2 33 (no result: BJeLR lethal)
CCCNC(=O)C1(C)CCN(C(=O)c2ccc(C)c(F)c2)C1 (stereo not drawn)	none (no result: BJeLR lethal)
Cc1ccccc1N=Nc1ccc(O)c2ncccc12	BJeLR lethal 66
COc1ccc(NC(=O)c2oc3ccccc3c2NC(=O)C2CC2)cc1	Autofluor counter 20675
CC(=O)c1c(C)[nH]c(C(=O)CSc2nnc(-c3ccco3)n2Cc2ccccc2)c1C	Autofluor counter 16352
C[C@H]1CN([C@@H](C)CO)C(=O)c2cc(Br)cnc2O[C@@H]1CN(C)S(=O)(=O)c1cn(C)cn1	none (no result: BJeLR lethal)
O=C1c2ccccc2CCC12OC2c1ccncc1 (stereo not drawn)	none (no result: BJeLR lethal)
CC(=O)c1ccccc1OCCCN1CCCCC1	none
CCC(c1nnnn1-c1ccc2c(c1)OCCO2)N1CCN(c2ccccc2OC)CC1 (stereo not drawn)	none (no result: BH1578 lux ind, BJeLR lethal)
CCOc1cc(CNc2ncc(-c3ccc(OC)cc3)n2C)ccc1O	Autofluor counter 20656
COc1ccc(CNC(=O)C2CCN(S(=O)(=O)N3CCC(C)CC3)CC2)c(OC)c1	none (no result: BJeLR lethal)
COc1ccc(NC(=O)C2CCCN2S(=O)(=O)c2ccc(C)cc2)cc1 (stereo not drawn)	Autofluor counter 17367
CCCCN1C(=O)C(CC(=O)NC2CCCCC2)CC(C(=O)N(C(C)C)C(C)C)=C1C (stereo not drawn)	none (no result: BJeLR lethal)
CSCC[C@H](NC(=O)OCc1ccccc1)C(=O)O	Autofluor counter 22450
NC(=O)c1ccccc1Nc1nc2nc3ccccc3c(=O)n2cc1Br	none (no result: BoNT-A LC inh2, BoNT-F LC inh, BH1578 lux ind, Autofluor counter, Anthrax LF inh2)
O=c1[nH]c(Cc2ccccc2)nc2c1oc1ccccc12	Autofluor counter 21955
Cc1cc(C)nc(NS(=O)(=O)c2ccc(Br)s2)c1	none
COc1cc(OC)cc(C(=O)NC2CCSC2=O)c1 (stereo not drawn)	Autofluor counter 17088
CCOC(=O)c1sc2nc(OCc3cccnc3)cc(C)c2c1N	none (no result: BH1578 lux ind, BJeLR lethal)
O=C(NCc1ccccn1)C1CCCN(Cc2cnn(-c3ccccc3)c2-n2cccc2)C1 (stereo not drawn)	none
COc1ccc(S(=O)(=O)Nc2ccc(N(C)C(C)=O)cc2)cc1	none (no result: BoNT-A LC inh2, BoNT-F LC inh, Autofluor counter, Anthrax LF inh2)
CCOC(=O)C1CCCN(C(=O)Cc2c(C(=O)O)[nH]c3ccccc23)C1 (stereo not drawn)	Autofluor counter 23230
CC(C)On1c(SC(C)C)nc2ccccc2c1=O	Autofluor counter 22943
Cc1csc(SCC(=O)Nc2c(C)n(C)n(-c3ccccc3)c2=O)n1	none
Cc1ccc2nc(-c3ccc(C#N)cc3)c(Cc3ccccc3C(F)(F)F)n2c1	none (no result: BH1578 lux ind, BJeLR lethal)
OC[C@@H]1CN(Cc2ccco2)C[C@H](n2cnc3c(N4CCOCC4)ncnc32)O1	none (no result: BJeLR lethal)
ONC(=Nc1ccc(Cl)cc1)c1ccc(Cl)cc1	Autofluor counter 24126
CC(C)OCCCn1c(=S)[nH]c2ccc(N3CCOCC3)cc2c1=O	Autofluor counter 20555
CCCCC1CC2=C(C(=O)OC(C)(C)O2)C(c2ccc(Cl)cc2)O1 (stereo not drawn)	none (no result: BH1578 lux ind, BJeLR lethal)
CC(=O)Nc1cc(-c2cccc(F)c2)cn2c(-c3ccc(F)cc3)cnc12	none (no result: BJeLR lethal)
COn1c(SC2CCCCC2)nc2ccccc2c1=O	Autofluor counter 17818
COc1ccc(NC(=O)C2CCCCN2S(=O)(=O)c2ccc(F)cc2)cc1 (stereo not drawn)	none
COc1ccc(-c2c(NC(=O)CC(C)C)n(C)c3ccccc3c2=O)cc1OC	Anthrax LF inh2 33
Clc1ccccc1CNCC1CCCO1 (stereo not drawn)	none
COc1ccc(OCC(=O)N/N=C2\CCCc3ccccc32)cc1	none
O=C(NCCC1CCCCN1S(=O)(=O)c1ccccc1)C(=O)NCc1ccccc1F (stereo not drawn)	none
C(=N\n1cnnc1)/c1ccc2c(c1)OCO2	Autofluor counter 24727
CCCCOC(=O)c1cc(=O)[nH]c2ccccc12	Autofluor counter 22271
O=C(Sc1cccc2cccnc12)c1ccccc1Br	BJeLR lethal 97
Cc1c(C(=O)/C=C/c2ccccc2F)c2cc(O)ccc2n1C	none (no result: BJeLR lethal)
O=C(N/N=C/c1ccc(O)cc1)c1cc(-c2ccccc2)nc2ccccc12	none
COC(=O)c1ccccc1NC(=O)C1CC(c2ccc(F)cc2)=NO1 (stereo not drawn)	Autofluor counter 16511
CCCn1c(SCC(=O)Nc2cc(C)on2)nc2c1c(=O)n(C)c(=O)n2C	Autofluor counter 22114
O=S(=O)(c1ccc(F)cc1)N1CCN(c2ncccn2)CC1	none
O=C(NCc1ccc(C(F)(F)F)cc1)c1ccc(-c2cccnc2)c2ccoc12	none (no result: BJeLR lethal)
COc1ccc(CC(=O)Nc2ccc(S(=O)(=O)Nc3ncccn3)cc2)cc1OC	none
CCCc1cn(S(=O)(=O)c2ccc(OC)cc2OC)nc1N	Autofluor counter 17146
COC(=O)c1ccc(OCC(=O)Nc2nn(-c3ccccc3)nc2C(N)=O)cc1	BoNT-A LC inh2 inconclusive, Autofluor counter 22226
CSc1ccc(/C=C/C(=O)OCC(=O)NC2CCCCCC2)cc1	none (no result: BJeLR lethal)
CN1CCOc2c1cnn(CCO)c2=O	none (no result: BH1578 lux ind, BJeLR lethal)
